KinaseGlo FLuc: counter-screen: inhibitors of Kinase-Glo firefly luciferase. Q27757. Kinase-Glo luciferase, ATP luminescence, 8 min. Potency, µM (doses to about 38.3 µM), hits mostly inhibitors. 0.28% of 200,000 active; further: nearly all actives have a fitted effect of over 60% in size
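Luminescence was the read-out, taken after 8-minute incubation at ambient temperature. Luciferase turned over luciferin with 10 uM ATP in imidazole pH 7.2 buffer containing KCl, MgCl2, Tween 20 and BSA.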
SMN2 splice up: increases expression of the SMN2 splice variant; Potency, µM (highest dose often 46.1 µM), most hits filed as activators; HEK293 SMN2-luciferase splicing reporter, luminescence, 30-36 h; 2.8% of 210,000 active; further: nearly all actives have a fitted effect of over 55% in size
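HEK293 cells carry an SMN2 […]–luciferase reporter in which exon 7 inclusion puts luciferase in frame. Cells were plated 10-12 h before compound addition, then incubated 30-36 h at 37C. ONE-Glo luminescence was read; sodium butyrate at 4.5 mM final served as control.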
Rab9 prom act: activates the Rab9 promoter. AID 485297. Huh7 Rab9 promoter-luciferase reporter, luminescence, 24 h. Potency, µM (top dose mostly 9.22 µM), usual class: activators. 2.8% of 320,000 active; further: nearly all actives have a fitted effect of over 60% in size
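Luminescence from Amplite-detected luciferase (10 minutes, ambient) reports Rab9 promoter activation. Before that, stable Rab9-luciferase Huh7 cells (1500/well, reduced-serum OP-MEM I plus 10% FBS) were exposed to compound for 24 hours at 37C.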
ELG1 genotox: induces genotoxicity in HEK293T cells with luciferase-tagged ELG1. Potency, µM (titrated, usually from 46 µM), usual class: activators. HEK293T ELG1-luciferase reporter, luminescence, 16 h. 1.3% of 330,000 active. AID 504466; further: nearly all actives have a fitted effect of over 60% in size
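Genotoxic stress is detected as increased luminescence from luciferase-tagged ELG1 in HEK293T cells, measured with ONE-Glo after a 16 hr treatment at 37 °C.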
FLuc modulator: inhibits or activates purified firefly luciferase, miR-21 counter-screen. Potency, µM (highest dose often 57.5 µM), usual class: inhibitors. 6.9% of 360,000 active. purified FLuc, Km substrates, luminescence inhibition; further: nearly all actives have a fitted effect of over 55% in size
Target sequence (P08659 whole entry, looked up): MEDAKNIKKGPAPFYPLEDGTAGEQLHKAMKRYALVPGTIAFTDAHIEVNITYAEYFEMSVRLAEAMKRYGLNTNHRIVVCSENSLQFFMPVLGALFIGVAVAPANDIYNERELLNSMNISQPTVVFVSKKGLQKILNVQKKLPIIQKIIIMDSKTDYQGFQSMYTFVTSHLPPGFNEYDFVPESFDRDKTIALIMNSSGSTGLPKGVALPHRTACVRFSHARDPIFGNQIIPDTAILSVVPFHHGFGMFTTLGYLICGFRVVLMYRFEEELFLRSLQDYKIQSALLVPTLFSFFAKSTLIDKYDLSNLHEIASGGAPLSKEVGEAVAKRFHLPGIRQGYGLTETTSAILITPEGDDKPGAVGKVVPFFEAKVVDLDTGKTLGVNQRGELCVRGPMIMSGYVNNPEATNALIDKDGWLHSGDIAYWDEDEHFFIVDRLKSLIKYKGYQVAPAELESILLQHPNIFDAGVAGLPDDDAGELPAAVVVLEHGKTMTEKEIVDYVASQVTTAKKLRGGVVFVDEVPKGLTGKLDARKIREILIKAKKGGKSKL
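Biochemical qHTS of compounds, final roughly 60 µM downward over six points, against 10 nM purified firefly luciferase using Km concentrations of substrates (10 uM D-luciferin, 10 uM ATP) in Tris acetate pH 7.5 buffer; luminescence output.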
NPC1 promoter act: activates the NPC1 promoter; Huh7 NPC1 promoter luciferase reporter, 24 h; Potency, µM (highest dose often 9.22 µM), actives largely listed as activators; AID 485313; 2.4% of 320,000 active; further: nearly all actives have a fitted effect of over 60% in size
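Luciferase expression driven by the NPC1 promoter was measured in stably transfected Huh7 cells after a 24 h compound incubation, using a luciferase reagent and a luminescence read.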
Of the large screens only hits and unclear results are named; the others gave an inactive call. This is a sample that favours compounds with a hit; in the whole collection about 7.3% have one here. The call rests on the fitted dose curve; in most records, active means well fitted curve in the direction sought with a large enough effect; inconclusive means small, poorly fitted or top-dose-only effect, or another doubt; inactive means no such curve, though single readings can be large; an effect the other way counts as inactive or inconclusive.

Cc1cc(C(=O)N/N=C/c2cccnc2)n[nH]1	none (no result: KinaseGlo FLuc, SMN2 splice up)
Brc1ccc(-c2csc(Nc3nc(-c4ccc(Br)cc4)cs3)n2)cc1	FLuc modulator inconclusive (no result: KinaseGlo FLuc, SMN2 splice up)
CCC(=O)Nc1cccc(-c2nnc(SCC(=O)c3ccccc3)n2C)c1	Rab9 prom act 1.8µM, ELG1 genotox inconclusive, FLuc modulator 6µM, NPC1 promoter act inconclusive
O=C(CSc1nncs1)NC(=O)Nc1ccc2c(c1)OCCO2	Rab9 prom act 3.55µM, ELG1 genotox inconclusive, FLuc modulator 15.1µM, NPC1 promoter act inconclusive (no result: KinaseGlo FLuc, SMN2 splice up)
N/C(=N\OC(=O)c1ccc(Cl)c(Cl)c1)c1cccc(CSc2ccccn2)c1	Rab9 prom act inconclusive, ELG1 genotox inconclusive, FLuc modulator 8.49µM, NPC1 promoter act inconclusive (no result: KinaseGlo FLuc, SMN2 splice up)
COc1cc(OC)c(Nc2nc3ccccc3c3nncn23)cc1Cl	none (no result: KinaseGlo FLuc, Rab9 prom act, ELG1 genotox, NPC1 promoter act)
O=C(CNC(=O)c1ccc2c(c1)OCO2)Nc1cccc(Br)c1	none (no result: KinaseGlo FLuc, SMN2 splice up)
O=C(N/N=C/c1ccc2c(c1)OCO2)c1ccc(Br)o1	KinaseGlo FLuc inconclusive, SMN2 splice up 12.6µM, Rab9 prom act 2.82µM, ELG1 genotox 10.3µM, FLuc modulator 4.78µM, NPC1 promoter act 4.47µM
Cc1cc(C)c2nc(C)cc(N/N=C/c3ccc(O)cc3)c2c1	ELG1 genotox inconclusive, FLuc modulator 13µM (no result: KinaseGlo FLuc, SMN2 splice up)
CCN(CC)C(=O)c1sc2c(c1C)c(=O)n(-c1ccc(C)c(C)c1)c(=O)n2Cc1cc(=O)n2c(C)cccc2n1	none (no result: KinaseGlo FLuc, SMN2 splice up, Rab9 prom act, ELG1 genotox, NPC1 promoter act)
CC(C)c1ccc(OCc2nc(-c3ccccn3)no2)c(Br)c1	SMN2 splice up 6.31µM, Rab9 prom act 0.447µM, ELG1 genotox inconclusive, FLuc modulator 0.953µM, NPC1 promoter act 0.398µM
CC(=O)N1c2ccc(S(=O)(=O)N3CCN(c4ccc(C)cc4C)CC3)cc2CC1C (centres undefined)	none (no result: KinaseGlo FLuc, SMN2 splice up, Rab9 prom act, ELG1 genotox, NPC1 promoter act)
Cc1[nH]n(-c2ccccc2)c(=O)c1N=Nc1ccccc1C(=O)O	FLuc modulator 17µM (no result: KinaseGlo FLuc, SMN2 splice up)
Cc1ccc(-c2nc(C3CCN(S(=O)(=O)c4ccc(C(C)(C)C)cc4)CC3)no2)cc1	none
CCN(CC)c1ccc2nc3c4ccccc4c(=O)cc-3oc2c1	Rab9 prom act 1.1µM, ELG1 genotox 0.82µM, FLuc modulator 0.48µM, NPC1 promoter act 0.56µM (no result: KinaseGlo FLuc, SMN2 splice up)
Cc1cccc(/C(N)=N/OC(=O)Cc2cccc3ccccc23)c1	none
O=C(N/N=C/c1ccccc1Cl)c1ccc(F)cc1	Rab9 prom act 2.5µM, ELG1 genotox inconclusive, FLuc modulator 2.7µM, NPC1 promoter act 2.2µM
COc1ccc(-c2nsc(NC(=O)c3cccc(OC)c3)n2)cc1	FLuc modulator 11µM (no result: KinaseGlo FLuc, Rab9 prom act, ELG1 genotox, NPC1 promoter act)
COc1ccc2c(c1)C(=O)[C@@H](OC(=O)NS(=O)(=O)c1ccc(F)cc1)[C@H](c1ccc(OC)c(Br)c1)O2	none (no result: Rab9 prom act, ELG1 genotox, FLuc modulator, NPC1 promoter act)
Fc1ccc(OCc2nnc(-c3ccccc3Br)o2)c(Cl)c1	Rab9 prom act 2.5µM, ELG1 genotox 2.3µM, FLuc modulator 9.5µM, NPC1 promoter act inconclusive (no result: KinaseGlo FLuc, SMN2 splice up)
Cc1ccccc1C(=O)Nc1cccc(-c2ccc(N3CCOCC3)nn2)c1	Rab9 prom act 3.16µM, ELG1 genotox inconclusive, FLuc modulator 2.13µM, NPC1 promoter act inconclusive (no result: KinaseGlo FLuc, SMN2 splice up)
CC(C)(C)c1ccc(-n2ncc3c2CCCC3NC(=O)c2cnccn2)cc1 (centres undefined)	ELG1 genotox inconclusive, FLuc modulator 23.9µM (no result: KinaseGlo FLuc, SMN2 splice up)
N#Cc1cccc(NCC(=O)Nc2ccc3c(c2)OCCO3)c1	SMN2 splice up 13µM, Rab9 prom act 0.4µM, ELG1 genotox 2.3µM, FLuc modulator 6µM, NPC1 promoter act 0.63µM
COc1cc(NC(=O)CN2c3ccccc3S(=O)(=O)c3ccccc32)cc(OC)c1	none (no result: KinaseGlo FLuc, SMN2 splice up, Rab9 prom act, ELG1 genotox, NPC1 promoter act)
Cc1ccc(C)c(N2CCN(C(=O)Cn3nc(Cc4cccnc4)c4ccccc4c3=O)CC2)c1	none (no result: KinaseGlo FLuc, Rab9 prom act, ELG1 genotox, NPC1 promoter act)
CCn1ccc(C(=O)Nc2ccc(S(=O)(=O)Nc3ccccc3OC)cc2)n1	none
Cc1ccc(C(=O)Nc2cccc(NC(=O)c3ccc(C)c([N+](=O)[O-])c3)n2)cc1[N+](=O)[O-]	none (no result: KinaseGlo FLuc, SMN2 splice up)
NNC(=O)c1ccc(COc2ccc3c(c2)CCC3)cc1	SMN2 splice up inconclusive, Rab9 prom act inconclusive, FLuc modulator inconclusive, NPC1 promoter act inconclusive
COC(=O)c1c(C)[nH]c(C(=O)/C=C/c2ccccc2)c1C	SMN2 splice up 2.24µM, Rab9 prom act 1.41µM, ELG1 genotox 11.6µM, FLuc modulator 0.477µM, NPC1 promoter act 2.24µM
C/C(=N/OC(=O)c1cccc(Cl)c1)c1nccs1	FLuc modulator 2.13µM
c1ccc(B2OC[C@@H]3OB(c4ccccc4)O[C@H]([C@@H]4COB(c5ccccc5)O4)[C@@H]3O2)cc1	none (no result: Rab9 prom act, ELG1 genotox, FLuc modulator, NPC1 promoter act)
CC(=O)Nc1ccc(NC(=O)Nc2cccc(Cl)c2)cc1	ELG1 genotox inconclusive, FLuc modulator inconclusive (no result: KinaseGlo FLuc, SMN2 splice up)
COc1ccc(C(=O)NCCc2nnc(SCC(=O)Nc3ccccc3F)n2C)cc1	FLuc modulator inconclusive

Screening results (PubChem BioAssay)
